# Hits are enriched below; roughly 2.3% of the tested compounds scored in any of these assays.
# PTHR1 agonist = agonists of human PTHR1 parathyroid hormone receptor | Potency, µM (doses to about 115 µM), most hits filed as activators | hit rate 0.075% among 410,000 | Q03431 | HEK293 GP2 PTHR1 cells, GloSensor cAMP luminescence, 1 h; note: nearly all actives have a fitted effect of over 55% in size
#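 HEK-293-derived GP2 cells expressing PTHR1 and a GloSensor cAMP reporter, 3,000/well, plated overnight, given luciferin plus IBMX (each 0.5 mM as added) for 1 h at 37 °C, then compound for 1 h at 37 °C. Luminescence was read after 15 min at room temperature.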
# GLS inhibitor = blocks human kidney-isoform glutaminase activity | GLS enzymatic activity, qHTS titration | Potency, µM (titrated, usually from 45.5 µM), actives largely listed as inhibitors | hit rate 0.21% among 410,000
#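 Coupled fluorescence readout: glutamate oxidase/HRP/Amplex Red detect glutamate formed by hKGA from L-glutamine (1 mM solution added). Buffer 45 mM KH2PO4 pH 8.2, 0.02% Tween-20; reads at t0 and 30 min RT.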
# 12-LOX inh = blocks human arachidonate 12S-lipoxygenase; purified 12hLO, xylenol orange hydroperoxide absorbance; AID 1671190; hit rate 1.1% among 580,000; Potency, µM (doses to about 108 µM), most hits filed as inhibitors
#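 Purified human 12hLO at 150 nM in 25 mM Hepes, 0.01% Triton X-100, pH 7.0, preincubated 15 min at room temperature with compound. Reaction started with 40 uM arachidonic acid, 30 min at room temperature. Hydroperoxide measured by Fe-xylenol orange, 573/405 nm absorbance ratio.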
# GLP1R inv ag = acts as inverse agonist at human GLP-1 receptor. Potency, µM (series often up to 38.3 µM), most hits filed as inhibitors. HEK293 GLP-1R CRE-luciferase, luminescence, 24 h; GLP-1R form is constitutively active. AID 624417. hit rate 1.6% among 410,000; note: nearly all actives have a fitted effect of over 55% in size
# Target sequence (P43220 whole entry, looked up): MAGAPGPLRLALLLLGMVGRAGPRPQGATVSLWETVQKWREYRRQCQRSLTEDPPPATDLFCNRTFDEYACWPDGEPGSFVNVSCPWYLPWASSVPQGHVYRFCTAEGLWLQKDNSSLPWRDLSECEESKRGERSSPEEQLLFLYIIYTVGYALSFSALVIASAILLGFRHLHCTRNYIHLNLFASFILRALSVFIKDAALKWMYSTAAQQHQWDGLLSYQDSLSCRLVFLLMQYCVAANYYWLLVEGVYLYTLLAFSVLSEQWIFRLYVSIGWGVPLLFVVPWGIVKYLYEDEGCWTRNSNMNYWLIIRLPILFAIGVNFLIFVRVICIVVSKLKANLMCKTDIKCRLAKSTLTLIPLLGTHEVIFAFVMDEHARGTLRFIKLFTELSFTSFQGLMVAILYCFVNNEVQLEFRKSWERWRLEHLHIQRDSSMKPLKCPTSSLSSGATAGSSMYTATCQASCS
#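 Cells are plated, allowed 12 hours at 37 deg C, then treated with compounds for 24 hr before luciferase detection reagent is added and luminescence is read after 12 min at room temperature. The HEK293 line carries constitutively active GLP-1R with a cAMP-responsive reporter.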
# Glioma ERSR ind = induces the endoplasmic reticulum stress response in human glioma cells. U87-MG GRP78 promoter luciferase reporter, 16 h. Potency, µM, usual class: activators. hit rate 0.02% among 420,000; note: series mostly up to about 76 µM; nearly all actives have a fitted effect of over 35% in size
#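 ERSR induction read as luciferase luminescence (Bright-Glo, 10 min at room temperature) in stably transfected human U87-MG glioma cells exposed to compounds for 16 h, using GRP78 as sensor.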
# GLP1R ag = agonists of human GLP-1 receptor; P43220; HEK293 GLP-1R CRE-luciferase, luminescence, 4-6 h; cells express a hypersensitive GLP-1R form; Potency, µM (doses to about 45.6 µM), hits mostly activators; hit rate 0.007% among 380,000
# Hits are given with their value; n = inactive; u = inconclusive; x = not tested or not shown; [ ] = dose if it differs, or a comment. Calls come from the whole dose curve; as a rule, active = well fitted curve in the direction sought with a large enough effect; inconclusive = small, poorly fitted or top-dose-only effect, or another doubt; inactive = no such curve, though single readings can be large; an effect the other way counts as inactive or inconclusive.
SMILES,PTHR1 agonist,GLS inhibitor,12-LOX inh,GLP1R inv ag,Glioma ERSR ind,GLP1R ag
O=C(NCCCCc1ccccc1)c1ccccc1Cl,n,n,n,5µM,n,n
OC(COc1ccc(Cl)c2ccccc12)CN1CCN(c2ccccn2)CC1 (configuration not stated),n,n,n,10µM,n,n
O=C(CNC(=O)c1cc(=O)[nH]c2ccccc12)NC1CC1,x,x,n,x,x,x
CNS(=O)(=O)c1ccc(NCCc2ccc(S(N)(=O)=O)s2)c([N+](=O)[O-])c1,x,x,18µM,x,x,x
CN(C)c1ccc(C2CC(c3cccc(NS(C)(=O)=O)c3)=NN2C(=O)c2ccccc2)cc1 (configuration not stated),n,n,28µM,u,n,n
N#Cc1c(N)nc2c(c1-c1ccc(Cl)cc1Cl)CCCC2,x,x,n,x,x,x
Cc1cc(C)cc(NC(=S)Nc2ccccn2)c1,n,n,6.3µM,u,n,n
CC1CCCC(C)N1C(=O)CSc1nnnn1-c1cccc2c1CCCC2 (configuration not stated),n,n,n,7.94µM,n,n
COc1ccccc1Cc1c(-c2ccc(F)cc2)nc2c(C)cc(Br)cn12,n,n,u,u,35µM,n
COc1ccc(Cl)cc1C(=O)N1CCN(Cc2cc(=O)n3ccsc3n2)CC1,x,x,n,x,x,x
C/C(=N\NC(=O)c1nnn(-c2nonc2N)c1-c1cccs1)c1ccc(C)cc1,n,n,n,n,n,n
CN(C)/C=C/C(=O)c1ccc(Cl)cc1,n,n,16µM,n,n,n
COC(=O)c1c(C)cc(O)c(C=O)c1O,n,n,n,n,n,n
Cc1ccc(NC(=O)C2SC(=Nc3ccccc3)C(C(=O)Nc3ccc(Cl)cc3)=C2N)cc1 (configuration not stated),n,n,x,u,n,n
Cc1ccccc1C(=O)NC(=S)N(C)C1CCCCC1,n,n,n,u,n,n
C/C=C(\C)C(=O)Nc1cccc(C2=NOC3(C2)C[C@@H](C(N)=O)N(C(=O)c2ccccc2C(=O)c2ccccc2)C3)c1 (some centres not stated),n,n,n,n,n,n
Cc1csc(CNC(=O)c2nccnc2N)n1,x,x,n,x,x,x
O=C1NCC(c2ccccc2)C1C(=O)N/N=C/c1ccc(Cl)s1 (configuration not stated),n,n,n,n,n,n
Cc1cc(C)cc(-c2nnc(SCC(=O)N3CCC3)o2)c1,x,x,n,x,x,x
COc1cccc(CN(C)Cc2c(O)ccc3ccccc23)c1,n,n,10µM,u,n,n
CCc1nc2nc(C)c(NS(=O)(=O)c3ccc(Br)s3)c(=O)n2[nH]1,n,n,n,n,n,n
CCOc1ccc(-c2n[nH]c(C)c2-c2ccccc2OC)c(O)c1,n,n,n,5µM,n,n
CC(C)CC(=O)C1=C(O)C(=O)N(Cc2ccccc2)C1c1ccccc1 (configuration not stated),n,n,n,n,n,n
O=C(CS(=O)(=O)c1ccc2ccccc2c1)c1ccc(Cl)cc1,x,x,n,x,x,x
CCCCn1cnc2c(c1=O)c1nc3ccccc3nc1n2Cc1ccc2c(c1)OCO2,n,n,7.9µM,n,n,n
Cc1cc(CNC(=O)c2cccc3c2C(=O)c2ccc(-c4ccc(F)cc4OCc4ccccc4)cc2S3(=O)=O)c(C(F)(F)F)o1,n,n,45µM,n,n,n
